Experiment [1] deals with HaCat. The experiment in a line: Cytotoxic Profiling of Annotated Libraries Using Quantitative High-Throughput Screening (AID 1296008). Also: nearly all actives have a fitted effect of over 60% in size. The following applies: Five cell lines viability, CellTiter-Glo ATP luminescence, 48-72 h; max response: active compounds read low. In a few lines:
(§1)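 Cells exposed to compounds for 48 or 72 hr at 37 degrees Celsius. Viability read as ATP-coupled luminescence with CellTiter-Glo after 10 min at room temperature.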

The subject of a further experiment is KB-3-1. Described as above. The following applies: Five cell lines viability, CellTiter-Glo ATP luminescence, 48-72 h; max response: active compounds read low. The procedure, abridged: as §1
In general terms: In ATP-based viability assays light output follows the ATP content of the culture.

For experiment [2], the system named is NIH3T3. The experiment is described as above. To be noted: Five cell lines viability, CellTiter-Glo ATP luminescence, 48-72 h; max response: active compounds read low. In a few lines: as §1
Experiment [3] has as its system HACAT. The experiment is described as follows: qHTS assay to identify novel small-molecules to repurpose for Merkel cell carcinoma treatment (AID 1296009). Also: nearly all actives have a fitted effect of over 60% in size. To be noted: MCC and control cell lines, CellTiter-Glo viability, 72 h; series mostly up to 44.8 µM. The procedure, abridged: (§2)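 CellTiter-Glo luminescence after 72 hr compound exposure at 37 degree celsius gave cell viability. Libraries NPC and MIPE were run as 8- and 11-point dose responses; RLUs normalized to DMSO (negative) and no-cell (cytotoxicity) controls.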
(In general: qHTS replaces the single test concentration by a dilution series.)

For a further experiment, the system named is MCC-13. The description is as above. The following applies: MCC and control cell lines, CellTiter-Glo viability, 72 h; series mostly up to 46 µM. In a few lines: as §2
A further experiment concerns MCC-26. Described as above. The following applies: MCC and control cell lines, CellTiter-Glo viability, 72 h; series mostly up to 46 µM. In a few lines: as §2
Another experiment concerns MKL-1. The experiment is described as above. The following applies: MCC and control cell lines, CellTiter-Glo viability, 72 h; series mostly up to 46 µM. The procedure, abridged: as §2
For another experiment, the system named is UISO. The description is as above. To be noted: MCC and control cell lines, CellTiter-Glo viability, 72 h; series mostly up to 46 µM. In a few lines: as §2
For the next experiment, the system named is WaGa. Described as above. To be noted: MCC and control cell lines, CellTiter-Glo viability, 72 h; series mostly up to 46 µM. In a few lines: as §2
In the next experiment the test system is C33A. The experiment is described as follows: Primary qHTS to identify gynecologic anti-cancer compounds using libraries of approved drugs and bioactive compounds (AID 1345084). Also: nearly all actives have a fitted effect of over 55% in size. To be noted: Gynecologic cancer cell panel viability, ATPlite luminescence, 48 h; series mostly up to 57.5 µM. In a few lines: (§3)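 ATP-based viability (ATPlite), 1,000 cells/well, 16 h pre-incubation, 48 h compound at 37 C, 5% CO2, 15 min RT before read.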

The next experiment concerns CAOV3. The experiment is described as above. To be noted: Gynecologic cancer cell panel viability, ATPlite luminescence, 48 h; series mostly up to 57.5 µM. The procedure, abridged: as §3
In another experiment the test system is CASKI. The description is as above. To be noted: Gynecologic cancer cell panel viability, ATPlite luminescence, 48 h; series mostly up to 57.5 µM. In a few lines:
as §3

The subject of a further experiment is HeLa. Described as above. The following applies: Gynecologic cancer cell panel viability, ATPlite luminescence, 48 h; series mostly up to 57.5 µM. In a few lines: as §3
For a further experiment, the system named is Hek293T. The experiment is described as above. To be noted: Gynecologic cancer cell panel viability, ATPlite luminescence, 48 h, control line for the selectivity index; series mostly up to 57.5 µM. The procedure, abridged: as §3
For the next experiment, the system named is JEG-3. The experiment is described as above. The following applies: Gynecologic cancer cell panel viability, ATPlite luminescence, 48 h; series mostly up to 57.5 µM. The procedure, abridged:
as §3

The next experiment deals with OV90. The description is as above. To be noted: Gynecologic cancer cell panel viability, ATPlite luminescence, 48 h; series mostly up to 57.5 µM. The procedure, abridged:
as §3

The test system of the next experiment is MKL-2. The experiment is described as follows: qHTS assay to identify novel small-molecules to repurpose for Merkel cell carcinoma treatment (AID 1296009). Also: nearly all actives have a fitted effect of over 60% in size. The following applies: MCC and control cell lines, CellTiter-Glo viability, 72 h; series mostly up to 46 µM. The procedure, abridged:
as §2

Experiment [4] concerns NIH3T3. The description is as above. The following applies: MCC and control cell lines, CellTiter-Glo viability, 72 h; at 44.8 µM (top of the series) unless noted. In a few lines: as §2
For another experiment, the system named is Es-2. The experiment is described as follows: Primary qHTS to identify gynecologic anti-cancer compounds using libraries of approved drugs and bioactive compounds (AID 1345084). Also: nearly all actives have a fitted effect of over 55% in size. The following applies: Gynecologic cancer cell panel viability, ATPlite luminescence, 48 h; series mostly up to 57.5 µM. The procedure, abridged: as §3

SMILES strings stand for the structures. Several values for one entry are separate records, joined by “and”; a condition that tells them apart may be missing. Identical values can stand only once. Inconclusive results are not listed. The source holds several records for some structures; these can differ, active in one and inactive in another. A number with no mark means an inactive call. Activity calls are given as the source filed them. Calls follow the shape of the dose curve; as a rule, active = well fitted curve in the direction sought with a large enough effect; inconclusive = small, poorly fitted or top-dose-only effect, or another doubt; inactive = no such curve, though single readings can be large; an effect the other way counts as inactive or inconclusive.
% is scaled to controls: 0 for no effect and ±100 for the full control effect; potency is read from the fitted curve at half-maximal effect.

As for `CS(=O)(=O)c1ccc(-c2cnc(N)c(C(=O)Nc3ccccc3)n2)cc1`, in the experiment on HaCat [1], the max response is -14.1%. Also, the outcome in the experiment with HaCat [1] and in the experiment with KB-3-1 was inactive. Moreover, the Potency with NIH3T3 [2] was 14.8 µM (active) and 5.17 µM (active). In addition, the Potency result with HACAT [3], in the experiment on MCC-13, with MCC-26, in the experiment with MKL-1, in the experiment with UISO and with WaGa was “inactive” throughout. In addition, the Potency result with C33A, with CAOV3, in the experiment with CASKI, with HeLa, in the experiment with Hek293T and in the experiment with JEG-3 was “inactive” throughout. Besides, in the experiment with OV90, the Potency entry was “inactive”.
Consider `Cc1cc(Nc2cc(CN3CCOCC3)c3nc(C)c(Cc4ccc(Cl)cc4F)n3n2)n[nH]1`, for which the Potency was 14.8 µM (active) in the experiment on HaCat [1]; 4.18 µM (active) and 5.17 µM (active) in the experiment with KB-3-1; 13.2 µM (active) and 11.6 µM (active) in the experiment with NIH3T3 [2]; 23.5 µM (active) with UISO; 14.1 µM (active) in the experiment on HeLa. Further, the max response in the experiment with HaCat [1] is -23.1%. The Potency entry with C33A, with CAOV3, in the experiment on CASKI and with Hek293T was “inactive” in each case.
For the compound `CC(=O)OCC(=O)[C@@]1(O)[C@H](C)C[C@H]2[C@@H]3C=C(C)C4=Cc5c(cnn5-c5ccccc5)C[C@]4(C)[C@@H]3[C@@H](O)C[C@@]21C`, the max response with HaCat [1] is -6.31%. Moreover, the compound was classed as inactive in the experiment with KB-3-1. For the same compound, the Potency with NIH3T3 [2] was 14.8 µM (active); with MKL-2 it was 7.43 µM (active). Besides, the Potency result in the experiment on MCC-13, in the experiment on MCC-26, with MKL-1, with UISO and in the experiment on WaGa was “inactive” each time.
For the compound `O=C(NCCS(=O)(=O)c1ccc(C(F)(F)F)cn1)c1ccc(Cl)cc1`, the compound was classed as inactive in the experiment on HaCat [1] and in the experiment with KB-3-1. The max response in the experiment on NIH3T3 [2] was 1.91%. Moreover, the Potency entry with HACAT [3], in the experiment on MCC-13, in the experiment on MCC-26, in the experiment on MKL-1, in the experiment on MKL-2 and with UISO was “inactive” in each case. For the same compound, the Potency entry in the experiment on WaGa was “inactive”.
`COc1cc(C(C)C)c2c(c1)S(=O)(=O)N(COc1cc(=O)n3cccc(OCCN4CCCCC4)c3n1)C2=O`: the result in the experiment on HaCat [1], in the experiment on KB-3-1, in the experiment on NIH3T3 [2] and with NIH3T3 [4] was inactive. The Potency entry with HACAT [3], in the experiment with MCC-13, with MCC-26, with MKL-1, with MKL-2 and in the experiment with UISO was “inactive” throughout. Besides, the Potency entry with WaGa was “inactive”.
Regarding `C[C@H]1C[C@@H]2[C@@H]([C@@H](O)C[C@@]3(C)[C@H]2CC[C@]3(O)C(=O)CO)[C@@]2(C)C=CC(=O)C=C12`, the max response is -11.8% with HaCat [1]; -1.28% and 2.95% with KB-3-1. Besides, the compound was called inactive with NIH3T3 [2] and with NIH3T3 [4]. In addition, the Potency entry with MCC-13, in the experiment with MCC-26, in the experiment with MKL-1, in the experiment with MKL-2, with UISO and in the experiment on WaGa was “inactive” throughout.
`CC(=O)OCCN1C(=O)c2c(C)nc3ccc(S(=O)(=O)N4CCOCC4)cc3c2C1=O`: the max response in the experiment with HaCat [1] was 1.24%; in the experiment on NIH3T3 [2], 2.81%. Further, the compound was classed as inactive with KB-3-1. Besides, the Potency entry with MCC-13, in the experiment on MCC-26, in the experiment on MKL-1, in the experiment on MKL-2, in the experiment on UISO and in the experiment with WaGa was “inactive” in each case.
Take `N#Cc1c(O)c2c(-c3ccc(-c4ccccc4O)cc3)csc2[nH]c1=O`: the result in the experiment on HaCat [1], with KB-3-1, with NIH3T3 [2] and with NIH3T3 [4] was inactive. Also, the max response in the experiment with NIH3T3 [2] is -1.37%. The Potency result in the experiment with HACAT [3], in the experiment with MCC-13, with MCC-26, in the experiment on MKL-1, in the experiment on MKL-2 and with UISO was “inactive” in each case. Further, the Potency entry in the experiment on WaGa, with C33A, in the experiment with CAOV3, in the experiment on CASKI, with Es-2 and in the experiment on HeLa was “inactive” each time. The Potency entry in the experiment with Hek293T, in the experiment on JEG-3 and in the experiment on OV90 was “inactive” throughout.

The record behind these values is PubChem BioAssay (NCATS).
